Source: PubChem BioAssay (NCATS)
Inconclusive results are not listed. A number with no mark means an inactive call. The source made the active and inactive calls. Calls follow the shape of the dose curve; as a rule, active = well fitted inhibition curve with a large enough effect; inconclusive = small, poorly fitted or top-dose-only effect; inactive = flat fitted curve, though single readings scatter.

assay: P-glycoprotein substrates identified in KB-8-5-11 adenocarcinoma cell line, qHTS therapeutic library screen (AID 1346987); details: KB-8-5-11 (P-gp overexpressing) viability, CellTiter-Glo, 72 h; series mostly up to 44.5 µM; activity change, negative = cytotoxicity: at the top concentration; also: nearly all actives have a fitted effect of over 65% in size
How it was run: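 KB-8-5-11: colchicine-selected sub-line of KB-3-1 over-expressing P-gp; assay medium lacked colchicine. 72 h drug exposure at 37 degree C, CellTiter-Glo.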
% is scaled to controls: 0 for no effect and ±100 for the full control effect.

Structure (SMILES) | outcome | activity change, negative = cytotoxicity
OC[C@@]1(O)CO[C@H](OC[C@H]2O[C@@H](OC(CCCCc3ccc(O)cc3)CCc3ccc(O)cc3)[C@H](O)[C@@H](O)[C@@H]2O)[C@@H]1O (some centres undefined) | inactive [at 17.3 µM] | –
CC12CC34CC(O)C5C(CO)(CO)CC(=O)CC5(C)C3CC1C2C4 (centres undefined) | – | -1.11%
NCCCCN(Cc1nc2ccccc2[nH]1)[C@H]1CCCc2cccnc21 | – | 9.98% [at 17.3 µM]
CC1(C)CC[C@]2(C(=O)O)CC[C@]3(C)C(=CCC4[C@@]5(C)C[C@@H](O)[C@H](O)[C@](C)(CO)C5CC[C@]43C)[C@@H]2[C@@H]1O (some centres undefined) | – | 4.51% [at 17.3 µM]
CC1C2=CC(=O)OC2(O)CC2C1C(OC(=O)c1ccccc1)C(OC(=O)c1ccccc1)C1(O)C2(C)CCC(O)C1(C)C(=O)O (centres undefined) | – | 5.87% [at 17.3 µM]
C/C=C(/C)C(=O)O[C@H]1C[C@]2(C)O[C@@H]2[C@@H](OC(C)=O)[C@@]2(C)CC[C@@](O)(C(C)C)[C@H]12 | – | -4.21%
O=C(O)Cc1cn([C@@H]2OC[C@@H](O[C@@H]3O[C@H](CO)[C@@H](O)[C@H](O)[C@H]3O)[C@H](O)[C@H]2O[C@@H]2O[C@H](CO)[C@@H](O)[C@H](O)[C@H]2O)c2ccccc12 | inactive [at 17.3 µM] | –
COC(=O)[C@@H](NC(=O)[C@H](CC(C)C)NC(=O)N(Cc1ccccc1)C[C@@H](O)[C@H](Cc1ccccc1)NC(=O)OC(C)(C)C)C(C)C | – | -2.72% [at 9.29 µM]
C[C@H]1/C=C/C=C/C=C/C=C/C=C/[C@@H](O)[C@H](C(=O)O)[C@H](O)C[C@H](O)CCC[C@H](O)C[C@H](O)C[C@H](O)[C@@H](C)C(=O)O[C@@H]1C | inactive [at 17.3 µM] | –
